Records with an inconclusive call do not appear. A call without a number means that no potency is given here. Unmarked numbers belong to inactive results. The source made the active and inactive calls. Unless noted, calls come from the whole dose curve; as a rule, active = well fitted curve in the direction sought with a large enough effect in the repeat runs; inconclusive = weak or mixed curves; inactive = no such curve, though single readings can be large; an effect the other way counts as inactive or inconclusive.
How the values were obtained:
[1] = molecular target: Peroxisome proliferator-activated receptor delta (Homo sapiens) (UniProt Q03181); assay: qHTS assay to identify small molecule agonists of the peroxisome proliferator-activated receptor delta (PPARd) signaling pathway (AID 743212; calls by dose curve;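 note: HEK293H cells with PPARd UAS beta-lactamase reporter GeneBLAzer system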)
How it was run: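 Beta-lactamase reporter read by fluorescence (LiveBLAzer B/G FRET, 2 h, room temperature). Test agents, in DMSO, incubated at 37 C with PPARd-bla HEK293H cells.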

[2] = qHTS assay to identify small molecule antagonists of the peroxisome proliferator-activated receptor delta (PPARd) signaling pathway - cell viability counter screen (AID 743213); note: nearly all actives have a fitted effect of over 50% in size; note: potency is the fitted concentration of half-maximal effect
How it was run: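 CellTiter-Glo was added to PPARd-bla HEK293H wells following 17 h compound treatment in the presence of 300 nM L165041. Luminescence was recorded after 30 min at room temperature.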

[3] = molecular target: Peroxisome proliferator-activated receptor delta (Homo sapiens) (UniProt Q03181); assay: qHTS assay to identify small molecule antagonists of the peroxisome proliferator-activated receptor delta (PPARd) signaling pathway (AID 743215; active = well fitted inhibition curve with a large enough effect in the signal ratio in the repeat runs, not every such curve was filed as active; the % refers to the signal ratio;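 note: cells stimulated with agonist L165041 at 300 nM final during compound exposure; series mostly up to about 62 µM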)
How it was run: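 Fluorescence from cleaved LiveBLAzer B/G FRET substrate (2 h, room temperature) reports PPARd-driven beta-lactamase in HEK293H UAS-bla cells. Cells had been treated 17 h at 37 C with compound plus 300 nM final L165041.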

[4] = qHTS assay to identify small molecule agonists of the farnesoid-X-receptor (FXR) signaling pathway - cell viability counter screen (AID 743218); note: nearly all actives have a fitted effect of over 45% in size; note: potency is the fitted concentration of half-maximal effect
How it was run: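 Readout: CellTiter-Glo luminescence, 30 min RT, multiplexed after the FXR-bla FRET reading. HEK 293T FXR-UAS-bla cells received compound 5 h post-plating and were incubated 16 h at 37 C.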

[5] = qHTS assay to identify small molecule antagonists of the farnesoid-X-receptor (FXR) signaling pathway - cell viability counter screen (AID 743221; active = well fitted cell-killing curve with a large enough effect in the repeat runs, not every such curve was filed as active; note: nearly all actives have a fitted effect of over 50% in size; note: potency is the fitted concentration of half-maximal effect)
How it was run: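 Quantitative HTS of the Tox21 10K library run in parallel with the beta-lactamase reporter read. HEK 293T cells carrying a UAS-driven bla reporter got compound and 50 uM CDCA (final) for 16 h; ATP-based luminescence followed.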

[6] = qHTS assay to identify small molecule agonists of the vitamin D receptor (VDR) signaling pathway - cell viability counter screen (AID 743224); note: series mostly up to about 63 µM; nearly all actives have a fitted effect of over 50% in size
How it was run: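 In parallel with the bla FRET readout, cytotoxicity toward VDR-bla cells after 16 h compound exposure was assessed by CellTiter-Glo, with luminescence recorded after a 30 min room-temperature incubation.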

[7] = qHTS assay to identify small molecule antagonists of the vitamin D receptor (VDR) signaling pathway - cell viability counter screen (AID 743225); note: nearly all actives have a fitted effect of over 50% in size; note: potency is the fitted concentration of half-maximal effect
How it was run: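 Cells (VDR-UAS-bla HEK 293T) are plated, rested 4 h at 37C, dosed with compound and 3 nM final 1-alpha,25-dihydroxy vitamin D3, and incubated 16 h. Viability is taken from CellTiter-Glo luminescence in the reporter wells.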

[8] = qHTS assay to identify small molecule agonists of the NFkB signaling pathway (AID 1159509; active = well fitted curve in the direction sought with a large enough effect in the signal ratio in the repeat runs, not every such curve was filed as active; the % refers to the signal ratio; note: series mostly up to about 61 µM)
How it was run: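 Beta-lactamase reporter assay run in quantitative high-throughput format on an NF-kB-responsive ME-180 line, with 5 hr compound treatment and a FRET-based blue/green fluorescence readout.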

[9] = qHTS assay to identify small molecule agonists of the NFkB signaling pathway - cell viability counter screen (AID 1159515; calls by dose curve; note: nearly all actives have a fitted effect of over 55% in size; note: potency is the fitted concentration of half-maximal effect)
How it was run: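 Plate 2,000 NFkB-bla ME-180 cells/well; incubate overnight. Add compounds, 5 hr at 37 C. Add FRET substrate, 1.5 hr RT. Add CellTiter-Glo, 30 min RT; read luminescence.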

[10] = qHTS assay to identify small molecule agonists of the endoplasmic reticulum stress response signaling pathway - cell viability counter screen (AID 1159517; calls by dose curve; note: nearly all actives have a fitted effect of over 50% in size; note: potency is the fitted concentration of half-maximal effect)
How it was run: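 Cytotoxicity of test compounds toward ESRE-bla HeLa cells was assessed after 5 hr exposure. The luminescent CellTiter-Glo signal was measured 30 min after reagent addition.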

[11] = qHTS assay to identify small molecule antagonists of the retinoid-related orphan receptor gamma (ROR-gamma) signaling pathway - cell viability counter screen (AID 1159520); note: nearly all actives have a fitted effect of over 50% in size
How it was run: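 Tet-on ROR gamma CHO cells (1,000/well) were plated 4 hr, given compounds in DMSO for 2 hr at 37 C, then induced with 1 uM final doxycycline for 16 hr. Viability was read as ATP by CellTiter-Glo luminescence after 30 min.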

[12] = molecular target: Nuclear receptor ROR-gamma (Homo sapiens) (UniProt P51449); assay: qHTS assay to identify small molecule antagonists of the retinoid-related orphan receptor gamma (ROR-gamma) signaling pathway (AID 1159521; note: nearly all actives have a fitted effect of over 50% in size; note: potency is the fitted concentration of half-maximal effect;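 for activity change, negative = inhibition: CHO cells with doxycycline inducible ROR-gamma driving an RORE luciferase reporter; top concentration of the series differs between compounds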)
How it was run: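 RORγ antagonism is scored from reduced reporter luminescence in Tet-on CHO cells. Induction used 1 uM final doxycycline hyclate for 16 h at 37 C, following a 2 h compound exposure.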

[13] = qHTS assay to identify small molecule agonists of the AP-1 signaling pathway - cell viability counter screen (AID 1159525; calls by dose curve; note: nearly all actives have a fitted effect of over 55% in size; note: potency is the fitted concentration of half-maximal effect)
How it was run: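 Each titration point was normalised to DMSO and tetra n-octyl ammonium bromide controls. The read was Cell Titer Glo luminescence after 30 min at RT, following 5 h compound exposure of ME-180 AP-1-bla cells at 37 °C.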

[14] = qHTS assay to identify small molecule agonists of the AP-1 signaling pathway (AID 1159526; calls by dose curve)
[15] = qHTS assay to identify small molecule agonists of the peroxisome proliferator-activated receptor delta (PPARd) signaling pathway - cell viability counter screen (AID 743211); note: nearly all actives have a fitted effect of over 55% in size
How it was run: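 Viability of GeneBLAzer PPARd UAS-bla HEK293H cells was assessed after 17 h compound incubation at 37C, using CellTiter-Glo reagent added after the reporter read and luminescence recorded 30 min later.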

[16] = molecular target: Vitamin D3 receptor (Homo sapiens) (UniProt P11473); assay: qHTS assay to identify small molecule agonists of the vitamin D receptor (VDR) signaling pathway (AID 743222; calls by dose curve)
How it was run: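 Following 4 h attachment at 37C, VDR-bla cells (2,000 per well) received DMSO-dissolved compounds or controls. After 16 h incubation, LiveBLAzer B/G FRET substrate was added and fluorescence read 2 h later at room temperature.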

[17] = molecular target: Bile acid receptor (Homo sapiens) (UniProt Q96RI1); assay: qHTS assay to identify small molecule antagonists of the farnesoid-X-receptor (FXR) signaling pathway (AID 743217; active = well fitted inhibition curve with a large enough effect in the signal ratio in the repeat runs, not every such curve was filed as active; the % refers to the signal ratio)
How it was run: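 FRET fluorescence after 2 h room-temperature LiveBLAzer loading gives the readout. Prior step: FXR-bla HEK 293T cells, seeded and incubated 5 h, received test compounds plus 50 uM final CDCA for 16 h at 37 °C.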

[18] = molecular target: Vitamin D3 receptor (Homo sapiens) (UniProt P11473); assay: qHTS assay to identify small molecule antagonists of the vitamin D receptor (VDR) signaling pathway (AID 743223; active = well fitted inhibition curve with a large enough effect in the signal ratio in the repeat runs, not every such curve was filed as active; the % refers to the signal ratio)
How it was run: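 Fluorescence from LiveBLAzer B/G FRET substrate, read after 2 h at room temperature, reflects beta-lactamase reporter activity in VDR-bla cells treated 16 h at 37C with compounds and agonist 1alpha,25-dihydroxyvitamin D3 (3 nM final).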

[19] = molecular target: Bile acid receptor (Homo sapiens) (UniProt Q96RI1); assay: qHTS assay to identify small molecule agonists of the farnesoid-X-receptor (FXR) signaling pathway (AID 743220; active = well fitted activation curve with a large enough effect in the signal ratio in the repeat runs, not every such curve was filed as active; the % refers to the signal ratio)
How it was run: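 FXR-UAS-bla HEK 293T cells carrying a UAS-driven beta-lactamase reporter were plated for 5 h at 37C/5% CO2, then exposed to DMSO-dissolved Tox21 10K compounds for 16 h at 37C. A LiveBLAzer B/G FRET substrate was loaded for 2 h at room temperature before fluorescence reading.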

Chain of Peroxisome proliferator-activated receptor delta (Homo sapiens) (Q03181 whole entry, looked up): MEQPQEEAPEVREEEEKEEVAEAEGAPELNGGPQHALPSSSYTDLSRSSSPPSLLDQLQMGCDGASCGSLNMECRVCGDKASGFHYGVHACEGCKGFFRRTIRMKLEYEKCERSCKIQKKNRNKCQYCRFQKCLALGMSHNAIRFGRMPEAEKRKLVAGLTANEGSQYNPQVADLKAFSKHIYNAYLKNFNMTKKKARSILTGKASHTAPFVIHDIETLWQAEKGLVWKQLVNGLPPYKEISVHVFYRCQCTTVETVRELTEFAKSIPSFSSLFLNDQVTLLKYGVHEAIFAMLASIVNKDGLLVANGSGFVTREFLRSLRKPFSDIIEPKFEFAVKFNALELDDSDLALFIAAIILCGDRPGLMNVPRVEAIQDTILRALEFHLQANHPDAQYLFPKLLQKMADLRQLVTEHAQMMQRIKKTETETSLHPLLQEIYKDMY
Chain of Bile acid receptor (Homo sapiens) (Q96RI1 whole entry, looked up): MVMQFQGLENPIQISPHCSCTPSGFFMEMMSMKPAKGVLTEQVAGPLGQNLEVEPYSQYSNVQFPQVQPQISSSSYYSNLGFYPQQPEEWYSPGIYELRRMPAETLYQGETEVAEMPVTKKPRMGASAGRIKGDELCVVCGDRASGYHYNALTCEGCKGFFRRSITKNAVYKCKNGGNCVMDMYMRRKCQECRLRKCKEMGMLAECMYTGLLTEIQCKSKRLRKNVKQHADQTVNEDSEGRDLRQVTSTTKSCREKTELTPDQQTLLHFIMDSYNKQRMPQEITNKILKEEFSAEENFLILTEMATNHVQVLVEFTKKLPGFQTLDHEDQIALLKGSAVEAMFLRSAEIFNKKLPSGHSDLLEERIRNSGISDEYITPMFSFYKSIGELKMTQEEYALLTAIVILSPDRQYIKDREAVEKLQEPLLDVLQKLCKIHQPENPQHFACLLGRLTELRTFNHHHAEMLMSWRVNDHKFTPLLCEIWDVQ
Chain of Vitamin D3 receptor (Homo sapiens) (P11473 whole entry, looked up): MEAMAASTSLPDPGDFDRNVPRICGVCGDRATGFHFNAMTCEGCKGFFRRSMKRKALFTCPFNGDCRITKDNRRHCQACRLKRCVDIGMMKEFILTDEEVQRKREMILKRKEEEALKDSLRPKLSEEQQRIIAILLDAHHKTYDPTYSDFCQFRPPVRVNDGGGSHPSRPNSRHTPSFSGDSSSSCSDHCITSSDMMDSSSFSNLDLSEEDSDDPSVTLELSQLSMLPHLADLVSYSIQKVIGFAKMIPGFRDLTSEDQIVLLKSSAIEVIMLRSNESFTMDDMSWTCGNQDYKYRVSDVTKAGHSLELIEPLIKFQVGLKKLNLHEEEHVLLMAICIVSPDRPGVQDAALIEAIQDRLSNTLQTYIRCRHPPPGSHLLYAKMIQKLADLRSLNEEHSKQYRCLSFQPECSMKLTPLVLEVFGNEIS

SMILES: COC1CCC=CO1 (stereo not given)
- outcome [1]: inactive
- Potency [2]: inactive
- Potency [3]: inactive
- Potency [4]: inactive
- Potency [5]: inactive
- Potency [6]: inactive
- Potency [7]: inactive
- outcome [8]: inactive
- Potency [9]: inactive
- Potency [10]: 55.3 µM (active)
- Potency [11]: inactive
- Potency [12]: inactive
- Potency [13]: inactive
- outcome [14]: inactive

SMILES: CC1CCCC(=O)C1=O (stereo not given)
- Potency [15]: inactive
- outcome [1]: inactive
- Potency [2]: inactive
- Potency [3]: inactive
- Potency [4]: inactive
- Potency [5]: inactive
- outcome [16]: inactive
- Potency [6]: inactive
- Potency [7]: inactive
- outcome [8]: inactive
- Potency [9]: inactive
- Potency [10]: inactive
- Potency [11]: inactive
- Potency [12]: inactive
- outcome [14]: inactive

SMILES: CCN(CC)c1cccc(O)c1
- Potency [15]: inactive
- Potency [2]: inactive
- Potency [3]: inactive
- Potency [4]: inactive
- Potency [5]: inactive
- Potency [7]: inactive
- outcome [8]: inactive
- Potency [9]: inactive
- Potency [10]: inactive
- Potency [12]: inactive
- Potency [13]: inactive
- outcome [14]: inactive

SMILES: CNS(=O)(=O)c1cc(C(=O)N2CCC(CCN3C4CCC3CC(n3c(C)nc5ccccc53)C4)(c3cccc(F)c3)CC2)c(Cl)cc1F (stereo not given)
- Potency [2]: 7.76 µM (active)
- Potency [4]: 7.76 µM (active)
- Potency [5]: 21.9 µM (active)
- Potency [7]: 13.8 µM (active)
- outcome [8]: inactive
- Potency [9]: 38.9 µM (active)
- Potency [10]: inactive
- Potency [11]: inactive
- Potency [12]: 7.7 µM (active)
- Potency [13]: 24.5 µM (active)
- outcome [14]: inactive

SMILES: CCCCCCCCCCCCCCN(C)C
- Potency [15]: inactive
- Potency [2]: inactive
- Potency [4]: inactive
- Potency [5]: inactive
- outcome [16]: inactive
- Potency [7]: inactive
- outcome [8]: inactive
- Potency [9]: inactive
- Potency [10]: inactive
- activity, negative = cytotoxicity [11]: 0.214% [at 19 µM]
- activity change, negative = inhibition [12]: -1.54% [at 19 µM]
- activation [14]: -14.8% [at 15.8 µM]

SMILES: CCCCC(CC)COS(=O)(=O)O (stereo not given)
- outcome [1]: inactive
- Potency [2]: inactive
- Potency [3]: inactive
- outcome [17]: inactive
- Potency [4]: inactive
- Potency [5]: inactive
- outcome [16]: inactive
- Potency [6]: inactive
- Potency [7]: inactive
- outcome [8]: inactive
- Potency [9]: inactive
- Potency [10]: inactive
- Potency [11]: inactive
- Potency [12]: inactive
- Potency [13]: inactive
- outcome [14]: inactive

SMILES: N[C@@H](Cc1cc(I)c(O)c(I)c1)C(=O)O
- Potency [15]: inactive
- outcome [1]: inactive
- Potency [2]: inactive
- Potency [3]: inactive
- Potency [4]: inactive
- Potency [5]: inactive
- outcome [16]: inactive
- outcome [18]: inactive
- Potency [6]: inactive
- Potency [7]: inactive
- outcome [8]: inactive
- Potency [9]: inactive
- Potency [10]: inactive
- Potency [11]: inactive
- Potency [12]: inactive
- outcome [14]: inactive

SMILES: C1=CCC2CC=CC2C1 (stereo not given)
- Potency [15]: inactive
- outcome [1]: inactive
- Potency [2]: inactive
- Potency [3]: inactive
- outcome [17]: inactive
- Potency [4]: inactive
- Potency [19]: inactive
- Potency [5]: inactive
- outcome [16]: inactive
- Potency [6]: inactive
- Potency [7]: inactive
- outcome [8]: inactive
- Potency [9]: inactive
- Potency [10]: inactive
- Potency [11]: inactive
- Potency [12]: inactive
- outcome [14]: inactive

SMILES: Cc1ccc(N(CC2=NCCN2)c2cccc(O)c2)cc1
- outcome [1]: inactive
- Potency [2]: inactive
- Potency [3]: inactive
- Potency [4]: inactive
- Potency [19]: inactive
- Potency [5]: inactive
- outcome [16]: inactive
- outcome [18]: inactive
- Potency [6]: inactive
- Potency [7]: inactive
- outcome [8]: inactive
- Potency [9]: inactive
- Potency [10]: inactive
- Potency [11]: inactive
- Potency [12]: inactive
- Potency [13]: inactive
- outcome [14]: inactive
